Assay outcomes deposited in PubChem BioAssay by National Center for Advancing Translational Sciences (NCATS).
Rows were chosen to be rich in hits. Some 13% of all compounds tested hit in one or more screens of this group.
Shiga toxin inh: Shiga toxin inhibition. Vero cells, Shiga toxin protein synthesis inhibition reporter. inhibition, % at 38.7 µM. 290,000 compounds, 9.2% hits. AID 2315; in the data active means inhibition mostly above about 28%, no sharp cut-off; inactive means mostly below about 43%; further: 0% is about no effect
Lassa entry inh: inhibitors of Lassa virus binding or cell entry. 300,000 compounds, 1.2% hits. AID 540256. Lassa virus pseudotype entry inhibition, cell reporter. Potency, µM (doses to about 37.9 µM), inactives show at the highest dose activity change, negative = inhibition, usual class: inhibitors; calls by dose curve; tested in HEK293 cells; further: potency means the concentration at half of the fitted maximal effect; on the % scale 0 is the no-effect control and ±100 the full control effect; nearly all actives have a fitted effect of over 50% in size
FMDV antiviral: foot and mouth disease virus antiviral activity | FMDV antiviral cell-based qHTS | 410,000 compounds, 1.2% hits | Potency, µM (doses to about 57.9 µM), without a hit: top-dose activity change, negative = inhibition, actives largely listed as inhibitors; calls by dose curve; tested in HEK293T cells; further: read-out not given here; potency means the concentration at half of the fitted maximal effect; on the % scale 0 is the no-effect control and ±100 the full control effect; nearly all actives have a fitted effect of over 45% in size
HCV inhibitor: blocks hepatitis C virus; Huh7.5.1 HCVcc-Cre infection, luciferase reporter, 44 h; Potency, µM (titrated, usually from 41.8 µM), without a hit: at the highest dose activity change, negative = inhibition, actives largely listed as inhibitors; 340,000 compounds, 3.4% hits; active means well fitted inhibition curve with a large enough effect; inconclusive means small, poorly fitted or top-dose-only effect, or another doubt; inactive means no such curve, though single readings can be large or run the other way; further: potency means the concentration at half of the fitted maximal effect; on the % scale 0 is the no-effect control and ±100 the full control effect
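1,000 cells/well; 4 h culture; + compound; + HCVcc-Cre (~0.5 moi); 44 h; luciferase substrate, RT 15 min; read 15 sec.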
Marburg entry inh: inhibitors of Marburg virus binding or cell entry; Potency, µM (doses to about 37.8 µM), for the others: at the top dose activity change, negative = inhibition, usual class: inhibitors; AID 540276; Marburg virus pseudotyped entry inhibition, cell reporter; 300,000 compounds, 1.8% hits; calls by dose curve; tested in HEK293 cells; further: potency means the concentration at half of the fitted maximal effect; on the % scale 0 is the no-effect control and ±100 the full control effect
Cycloheximide cs: counter-screen hit for Shiga toxin inhibitors, cycloheximide; cell reporter, cycloheximide protein synthesis inhibition counterscreen; max response, %; 300,000 compounds, 12% hits; AID 2314; in the data active means max response mostly above about 13%, no sharp cut-off; inactive means mostly below about 14%; further: read at 38.3 µM for the half of the compounds with a filed dose; 0% is about no effect
Active calls of the source: *; ? = inconclusive; · = not tested or not shown; + = active, no number; [ ] = another dose, or the depositor's remark.

SMILES	Shiga toxin inh	Lassa entry inh	FMDV antiviral	HCV inhibitor	Marburg entry inh	Cycloheximide cs
O=C(CSc1nc(O)c(C2CCCCC2)c(=O)[nH]1)N1CCOCC1	-8	·	7%	15%	7%[46.1 µM]	-2
CCN(CC)c1ccc(/C=N/N2CCN(c3ccccn3)CC2)cc1	-8	19%	-20%	3%	17%	2
Cn1cnc2cc(NC(=O)COc3ccccc3)ccc21	76*	?	35%	13%	6%[46.1 µM]	38*
Cc1cc(C(=O)NC2CCCc3c2cnn3-c2ccccc2F)nc(C)n1 (stereo not given)	18	?	-24%	·	?	1
COc1ccc(/C=N/Nc2nc(N3CCCCC3)nc(N3CCCCC3)n2)cc1[N+](=O)[O-]	-3	?	-25%	3.5µM*	?	-2
CNC(=O)NNC(=O)c1onc(-c2c(Cl)cccc2Cl)c1C(=O)OC	-1	2%	-3%	0%	?	-1
C=CCN(c1ccc(C(=O)NC(C)C)cc1)S(C)(=O)=O	-26	0%	2%	3%	1%	1
Cc1cc(C)c2sc(N(CCN(C)C)C(=O)c3c(F)cccc3F)nc2c1	-11	-17%[46.1 µM]	?	-5%	?	-6
Cn1c2ccccc2c(=O)c2ccc(C#Cc3ccccn3)cc21	10	·	10%	-3%	·	2
c1ccc2c(c1)ccc1nnc(SCc3ccc4c(c3)OCO4)n12	41	·	48%	-10%	·	24
O=C(c1ccccc1)c1coc2ccc(O)c(Cl)c12	118*	-10%[14.3 µM]	0%	·	-7%	67*
O=C(NC1CCCC1)C(c1cc2c(cc1[N+](=O)[O-])OCO2)N1CCCC1 (stereo not given)	66*	?	25%	5%	-27%	18*
O=c1c2cc(NC(=S)NCc3cccnc3)ccc2nc2n1CCCCC2	69	0%[46.1 µM]	17%	-8%	?	22*
CN1CCC(OC2c3ccccc3CCc3ccccc32)CC1	·	·	-24%	·	·	·
Cc1noc(C)c1S(=O)(=O)Nc1ccccc1OC(F)(F)F	-7	·	-16%	20%	·	-1
CCCCSc1nc(C)c(C(C)=O)cc1C#N	79*	19%	-24%	-26%	5%	32*
Cc1cc(C(=O)OCC(=O)Nc2cccnc2Cl)c2ccccc2n1	-12	-12%	?	6%	-14%[46.1 µM]	7
O=C(CCC(=O)n1ncc2ccccc21)NCc1ccc(F)cc1	8	·	-12%	11%	·	2
COc1ccc(-c2nc(CN3CCN(c4ccccc4OC)CC3)c(C)o2)cc1	11	-23%	28µM*	?	?	-2
O=C(CCc1ccc(S(=O)(=O)N2CCOCC2)cc1)N/N=C/c1ccc(O)c(O)c1O	6	-20%	40µM*	-22%	-48%	-2
Cc1nn(-c2ccccc2)c(Cl)c1C(=O)NCC(C)C	1	?	10%	-12%	1%	-1
Cc1ccc2cc(C(c3nnnn3Cc3ccccc3)N3CCN(c4ccccc4)CC3)c(=O)[nH]c2c1 (stereo not given)	-21	-19%	-14%	?	21µM*	-5
COc1ccc(Br)cc1C(=O)NC(=S)Nc1ccc(CN2CCOCC2)cc1	3	5%[46.1 µM]	3%	?	?	10
CCC/C(=N\NC(=O)c1ccco1)c1ccc(Cl)s1	19	·	-21%	?	·	22*
O=C(CN1Cc2ccccc2C1=O)Nc1ccc2c(c1)OCCO2	85*	13%[46.1 µM]	28%	-3%	?	83*
SMILES	Shiga toxin inh	Lassa entry inh	FMDV antiviral	HCV inhibitor	Marburg entry inh	Cycloheximide cs
CCOc1ccccc1NC(=O)CSc1ccc(-c2sc(C)nc2C)nn1	-3	?	25µM*	?	?	-1
Cc1ccc(N(CC(O)COCc2ccco2)S(=O)(=O)c2ccc(C)cc2)cc1 (stereo not given)	3	-9%	-25%	4%	-22%	2
COc1ccc(-c2cc(OC)c3ccccc3n2)cc1	+	14%	24%	?	-16%	14
Cc1nc2ccccc2c(=O)n1/N=C/c1ccccc1	33	0%	·	5%	11%	4
COCC(=O)Nc1c(C(=O)Nc2cccc(OC)c2)oc2ccccc12	58*	-69%	51%	?	?	48*
COc1cc(C(=O)Nc2ccc(C(C)=O)cc2)c(Br)c(OC)c1OC	70*	?	-10%	-14%	-2%	42*
CCN(CC)S(=O)(=O)c1cc(NC(=O)c2ccccc2OCc2c(C)noc2C)ccc1C	·	11µM*	19%	-29%	?	·
O=C(CCNC(=O)N1CC(=O)Nc2ccccc21)Nc1ccc(Br)cc1F	10	·	-6%	-5%	·	-2
CCOC(=O)C1CCCN(C(=O)c2ccc(C(=O)c3ccccc3)cc2)C1 (stereo not given)	·	·	-12%	14%	·	·
CC1=CC(C)(C)Nc2ccc(OC(=O)C(C)N3C(=O)c4ccccc4C3=O)cc21 (stereo not given)	-36	?	28µM*	?	?	1
O=C(/C=C/Nc1cccc([N+](=O)[O-])c1)c1ccco1	·	-17%	·	?	?	·
CCN(CC)S(=O)(=O)c1ccc2c(c1)c(=O)c(C(=O)NCc1ccccc1OC)cn2C	·	?	0%	·	14%[46.1 µM]	·
CC1CCN(c2nc3nonc3nc2Nc2ccc(F)cc2)CC1	-12	?	28µM*	11µM*	?	-4
CC(=O)c1cccc(OCc2cc(C(=O)N3C[C@@H](C)O[C@@H](C)C3)no2)c1	75*	?	37%	?	?	41*
C[C@@H]1C=CCCO[C@]12C(=O)N(CC1CC1)c1cccc(Br)c12	·	·	·	·	-10%[14.2 µM]	·
O=C(Nc1ccc2c(c1)OCO2)N1CCN(c2ccc(F)cc2)CC1	46	17%[46.1 µM]	-12%	-22%	?	19*
Cc1ccc(C(=O)CNc2cccc([N+](=O)[O-])c2)cc1	90*	8%	58%	8%	0%[46.1 µM]	38*
CC(C)Sc1nnc(NC(=O)C2CC2)s1	+	·	29%	6%	·	35*
O=c1c2ccccc2nnn1CSc1nnc2ccccn12	99*	-12%	49%	12%	?	34*
O=C(Nc1cccnc1)c1ccc(NC(=O)c2ccco2)cc1	61	0%	-5%	5%	-12%[46.1 µM]	19*
COc1ccccc1C(=O)Oc1ccccc1C(=O)Nc1ccccc1	52*	·	38%	4%	·	23*
CC(C)(C)c1ccc(COC(=O)Nc2ccc(F)cc2)cc1	35*	13%	12%	9%	?	19*
COc1ncccc1C(=O)NC1CCCc2c1cnn2-c1ccc(C)c(C)c1 (stereo not given)	-4	·	-40%	?	·	10
Cc1cccc(NC(=O)CSc2nnc(-c3ccccc3)n2N)c1	12	18%	-7%	1%	0%	12
COc1nc(C)ccc1-c1noc(-c2ccncc2)n1	25	3%	70%	-24%	-1%	23*
COc1ccc([C@H]2CC(=O)C=C(c3ccccc3Oc3ccccc3)C2)cc1	·	·	-26%	?	·	·
CN(C)S(=O)(=O)c1cccc(-c2nnc(SCc3ccc4c(c3)OCCO4)o2)c1	86	-12%	18%	?	-11%	33*
O=C1CCCCN1CCC(=O)N1CCCC(N2CCN(c3cccc(Cl)c3)CC2)C1 (stereo not given)	35*	0%	20%	3%	22%	24*
Cc1c(C(=O)NCc2ccc(F)cc2)c(-c2ccccc2)nn1-c1ccccc1	-6	-9%	-22%	-12%	-2%	-4
